# Laboratory results from PMC7862700, “An all-to-all approach to the identification of sequence-specific readers for epigenetic DNA modifications on cytosine”.
# Assays:
# Experiment in all cases: DAPPL (digital affinity profiling via proximity ligation, sequencing); 10 mM Tris-HCl pH 7.5, 50 mM NaCl, 1 mM DTT, 4% glycerol, room temperature, 30 min; GST-TFs on glutathione beads, 16-mer random dsDNA library, 0.1% formaldehyde crosslink after washing; high values mean tight binding
# [1] = biological target: T1, FEV (Homo sapiens, UniProt Q99581 1-238); conditions: protein: recombinant; tags: N-terminal GST; dsDNA, one strand shown
# T1 sequence: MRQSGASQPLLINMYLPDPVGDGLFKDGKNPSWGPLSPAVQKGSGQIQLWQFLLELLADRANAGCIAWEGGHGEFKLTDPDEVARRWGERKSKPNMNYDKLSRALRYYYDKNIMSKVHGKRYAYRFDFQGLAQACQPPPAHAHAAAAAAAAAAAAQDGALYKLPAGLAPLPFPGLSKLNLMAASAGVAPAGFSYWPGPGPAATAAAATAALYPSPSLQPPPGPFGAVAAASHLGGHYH
# Outline: (§1)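 Each value of binding signal is a hexamer's read frequency for a factor divided by the same hexamer's frequency in the tag-only sample. Barcoded, bead-captured GST fusions of human transcription factors made in yeast were pooled with that sample and incubated with 200 nmole of a random double-stranded 16-mer DNA library in Tris/NaCl/DTT/glycerol buffer at room temperature for 30 min. Washing, 0.1% formaldehyde crosslinking, proximity ligation, PCR and Illumina NextSeq500 sequencing followed.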
# [2] = biological target: ETV5 (Homo sapiens, UniProt P41161 1-510); conditions: protein: recombinant; tags: N-terminal GST; dsDNA, one strand shown
# Chain of ETV5 (P41161 whole entry): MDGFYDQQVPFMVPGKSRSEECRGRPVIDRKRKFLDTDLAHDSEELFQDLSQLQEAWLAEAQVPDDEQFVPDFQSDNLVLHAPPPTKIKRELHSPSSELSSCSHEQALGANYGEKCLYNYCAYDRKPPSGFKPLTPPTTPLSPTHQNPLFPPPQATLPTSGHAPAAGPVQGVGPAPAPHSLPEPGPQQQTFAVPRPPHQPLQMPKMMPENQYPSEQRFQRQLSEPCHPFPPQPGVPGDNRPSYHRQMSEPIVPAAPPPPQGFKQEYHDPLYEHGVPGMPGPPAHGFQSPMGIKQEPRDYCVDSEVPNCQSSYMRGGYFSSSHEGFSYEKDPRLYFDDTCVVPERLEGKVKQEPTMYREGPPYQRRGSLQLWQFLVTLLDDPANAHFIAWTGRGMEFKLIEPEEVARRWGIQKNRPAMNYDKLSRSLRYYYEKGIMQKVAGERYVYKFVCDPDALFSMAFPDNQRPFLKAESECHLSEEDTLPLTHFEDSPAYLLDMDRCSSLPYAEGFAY
# Outline: as §1
# [3] = biological target: HSF1 (Homo sapiens, UniProt Q00613 1-529); conditions: protein: recombinant; tags: N-terminal GST; chain copies: 3; dsDNA, one strand shown
# Chain of HSF1 (Q00613 whole entry): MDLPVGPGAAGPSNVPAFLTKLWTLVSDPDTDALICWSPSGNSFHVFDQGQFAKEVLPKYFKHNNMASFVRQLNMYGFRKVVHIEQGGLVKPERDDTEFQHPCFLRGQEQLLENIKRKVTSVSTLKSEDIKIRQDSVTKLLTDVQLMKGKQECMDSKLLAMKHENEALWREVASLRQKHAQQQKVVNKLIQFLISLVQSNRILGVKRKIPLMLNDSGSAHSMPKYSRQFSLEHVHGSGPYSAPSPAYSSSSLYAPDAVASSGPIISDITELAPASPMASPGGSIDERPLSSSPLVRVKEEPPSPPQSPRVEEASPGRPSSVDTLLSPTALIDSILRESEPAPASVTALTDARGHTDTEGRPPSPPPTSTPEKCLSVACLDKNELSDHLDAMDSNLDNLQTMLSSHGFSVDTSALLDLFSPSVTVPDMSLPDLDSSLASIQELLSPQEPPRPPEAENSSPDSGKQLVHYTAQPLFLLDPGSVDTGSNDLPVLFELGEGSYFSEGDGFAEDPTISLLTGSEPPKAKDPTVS
# Outline: as §1
# [4] = biological target: T2, SPIC (Homo sapiens, UniProt Q8N5J4 1-248); conditions: protein: recombinant; tags: N-terminal GST; dsDNA, one strand shown
# T2 sequence: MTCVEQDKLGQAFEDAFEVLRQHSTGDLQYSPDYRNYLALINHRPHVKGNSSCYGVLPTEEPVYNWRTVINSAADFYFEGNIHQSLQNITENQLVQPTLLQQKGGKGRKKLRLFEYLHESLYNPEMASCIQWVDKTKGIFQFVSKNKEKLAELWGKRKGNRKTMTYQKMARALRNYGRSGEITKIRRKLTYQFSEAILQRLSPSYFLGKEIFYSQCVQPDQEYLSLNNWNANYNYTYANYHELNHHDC
# Outline: as §1
# [5] = biological target: ELF4 (Homo sapiens, UniProt Q99607 1-663); conditions: protein: recombinant; tags: N-terminal GST; dsDNA, one strand shown
# Chain of ELF4 (Q99607 whole entry): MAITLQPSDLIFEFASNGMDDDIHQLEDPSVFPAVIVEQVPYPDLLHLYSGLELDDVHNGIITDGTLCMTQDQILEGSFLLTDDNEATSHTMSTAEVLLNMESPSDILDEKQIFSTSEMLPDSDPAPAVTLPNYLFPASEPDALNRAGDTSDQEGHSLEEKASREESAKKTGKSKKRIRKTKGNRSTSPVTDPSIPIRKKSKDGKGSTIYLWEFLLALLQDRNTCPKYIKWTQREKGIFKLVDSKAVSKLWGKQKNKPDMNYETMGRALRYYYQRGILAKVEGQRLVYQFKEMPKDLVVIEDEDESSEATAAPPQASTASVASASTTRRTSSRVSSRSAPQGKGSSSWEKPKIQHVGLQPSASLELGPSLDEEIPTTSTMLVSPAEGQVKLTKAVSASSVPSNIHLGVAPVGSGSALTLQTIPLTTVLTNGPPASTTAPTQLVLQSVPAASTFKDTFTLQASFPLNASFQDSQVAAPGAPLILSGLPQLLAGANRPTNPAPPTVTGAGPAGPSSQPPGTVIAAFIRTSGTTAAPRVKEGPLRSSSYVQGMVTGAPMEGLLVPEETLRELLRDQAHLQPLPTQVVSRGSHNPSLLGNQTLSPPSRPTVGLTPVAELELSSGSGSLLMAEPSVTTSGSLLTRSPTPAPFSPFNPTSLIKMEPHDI
# Outline: as §1
# [6] = biological target: T3, ELK4 (Homo sapiens, UniProt P28324-2 1-405); conditions: protein: recombinant; tags: N-terminal GST; dsDNA, one strand shown
# T3 sequence: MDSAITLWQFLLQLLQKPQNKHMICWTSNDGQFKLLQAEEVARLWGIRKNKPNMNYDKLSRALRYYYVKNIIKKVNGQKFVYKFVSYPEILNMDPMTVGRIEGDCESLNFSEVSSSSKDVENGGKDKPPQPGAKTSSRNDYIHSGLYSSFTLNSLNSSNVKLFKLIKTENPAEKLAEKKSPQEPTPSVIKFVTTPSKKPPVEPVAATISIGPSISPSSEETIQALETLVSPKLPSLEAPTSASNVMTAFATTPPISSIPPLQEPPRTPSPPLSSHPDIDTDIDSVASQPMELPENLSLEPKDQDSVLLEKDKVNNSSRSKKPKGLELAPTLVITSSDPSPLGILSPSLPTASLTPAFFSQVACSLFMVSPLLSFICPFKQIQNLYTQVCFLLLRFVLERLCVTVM
# Outline: as §1
# [7] = biological target: T4, ETV2 (Homo sapiens, UniProt O00321 1-342); conditions: protein: recombinant; tags: N-terminal GST; dsDNA, one strand shown
# T4 sequence: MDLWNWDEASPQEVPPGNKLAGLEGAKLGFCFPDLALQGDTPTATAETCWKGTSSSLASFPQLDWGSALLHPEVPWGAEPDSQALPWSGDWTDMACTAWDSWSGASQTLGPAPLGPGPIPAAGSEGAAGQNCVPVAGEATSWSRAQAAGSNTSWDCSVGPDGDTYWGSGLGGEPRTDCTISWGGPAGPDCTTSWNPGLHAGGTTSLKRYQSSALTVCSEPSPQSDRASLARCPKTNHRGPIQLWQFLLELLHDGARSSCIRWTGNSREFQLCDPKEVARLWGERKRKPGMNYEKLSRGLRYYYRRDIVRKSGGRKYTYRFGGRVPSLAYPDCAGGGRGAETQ
# Outline: as §1
# [8] = biological target: T5, ELF3 (Homo sapiens, UniProt P78545 1-371); conditions: protein: recombinant; tags: N-terminal GST; dsDNA, one strand shown
# T5 sequence: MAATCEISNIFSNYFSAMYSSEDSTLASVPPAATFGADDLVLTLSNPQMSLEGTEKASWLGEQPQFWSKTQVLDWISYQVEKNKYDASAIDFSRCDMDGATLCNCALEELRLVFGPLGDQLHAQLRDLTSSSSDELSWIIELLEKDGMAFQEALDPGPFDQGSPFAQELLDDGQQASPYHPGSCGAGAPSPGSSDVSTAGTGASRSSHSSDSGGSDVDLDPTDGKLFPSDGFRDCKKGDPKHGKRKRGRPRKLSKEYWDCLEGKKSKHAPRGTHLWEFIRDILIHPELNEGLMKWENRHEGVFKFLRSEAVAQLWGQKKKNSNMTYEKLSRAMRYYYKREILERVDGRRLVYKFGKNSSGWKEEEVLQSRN
# Outline: as §1
# [9] = biological target: CRX (Homo sapiens, UniProt O43186 1-299); conditions: protein: recombinant; tags: N-terminal GST; dsDNA, one strand shown
# Chain of CRX (O43186 whole entry): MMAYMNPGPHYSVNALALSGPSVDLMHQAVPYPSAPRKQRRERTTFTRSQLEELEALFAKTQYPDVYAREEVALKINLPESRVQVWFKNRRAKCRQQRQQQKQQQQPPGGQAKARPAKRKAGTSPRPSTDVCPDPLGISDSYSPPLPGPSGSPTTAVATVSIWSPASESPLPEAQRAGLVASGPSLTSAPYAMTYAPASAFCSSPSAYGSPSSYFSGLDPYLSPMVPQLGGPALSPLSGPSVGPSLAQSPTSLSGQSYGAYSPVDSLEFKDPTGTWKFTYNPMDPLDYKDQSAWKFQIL
# Outline: as §1
# [10] = biological target: ETV1 (Homo sapiens, UniProt P50549 1-477); conditions: protein: recombinant; tags: N-terminal GST; dsDNA, one strand shown
# Chain of ETV1 (P50549 whole entry): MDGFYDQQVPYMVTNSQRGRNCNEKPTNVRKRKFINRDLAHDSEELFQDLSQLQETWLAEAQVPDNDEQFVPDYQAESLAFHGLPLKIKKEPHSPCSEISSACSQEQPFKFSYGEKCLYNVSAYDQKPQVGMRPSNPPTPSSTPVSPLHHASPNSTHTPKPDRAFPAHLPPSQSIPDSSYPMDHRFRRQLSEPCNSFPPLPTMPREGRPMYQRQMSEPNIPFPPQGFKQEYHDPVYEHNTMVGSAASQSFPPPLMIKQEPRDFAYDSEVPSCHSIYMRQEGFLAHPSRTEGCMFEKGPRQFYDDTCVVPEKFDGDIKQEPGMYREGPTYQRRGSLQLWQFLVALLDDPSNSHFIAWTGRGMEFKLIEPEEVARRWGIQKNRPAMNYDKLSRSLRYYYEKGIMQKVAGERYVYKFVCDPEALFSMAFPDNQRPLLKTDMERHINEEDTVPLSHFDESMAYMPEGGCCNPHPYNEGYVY
# Outline: as §1
# [11] = biological target: T6, ERF (Homo sapiens, UniProt P50548 1-548); conditions: protein: recombinant; tags: N-terminal GST; dsDNA, one strand shown
# T6 sequence: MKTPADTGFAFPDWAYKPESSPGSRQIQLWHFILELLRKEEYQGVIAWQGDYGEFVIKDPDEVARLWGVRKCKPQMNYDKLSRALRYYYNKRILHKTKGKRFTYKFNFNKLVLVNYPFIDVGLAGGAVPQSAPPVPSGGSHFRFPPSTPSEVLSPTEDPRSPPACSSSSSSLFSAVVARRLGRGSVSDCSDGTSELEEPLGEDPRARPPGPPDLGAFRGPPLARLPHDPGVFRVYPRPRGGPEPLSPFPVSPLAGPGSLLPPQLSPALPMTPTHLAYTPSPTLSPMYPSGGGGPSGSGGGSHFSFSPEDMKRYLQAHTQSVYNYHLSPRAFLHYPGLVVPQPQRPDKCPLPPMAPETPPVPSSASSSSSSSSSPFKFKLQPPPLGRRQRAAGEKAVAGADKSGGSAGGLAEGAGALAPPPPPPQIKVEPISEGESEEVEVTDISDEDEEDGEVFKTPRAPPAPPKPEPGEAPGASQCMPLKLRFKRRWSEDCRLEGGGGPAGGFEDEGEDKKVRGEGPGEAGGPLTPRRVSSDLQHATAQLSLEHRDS
# Outline: as §1
# [12] = biological target: T7, ETV3L (Homo sapiens, UniProt Q6ZN32 1-361); conditions: protein: recombinant; tags: N-terminal GST; dsDNA, one strand shown
# T7 sequence: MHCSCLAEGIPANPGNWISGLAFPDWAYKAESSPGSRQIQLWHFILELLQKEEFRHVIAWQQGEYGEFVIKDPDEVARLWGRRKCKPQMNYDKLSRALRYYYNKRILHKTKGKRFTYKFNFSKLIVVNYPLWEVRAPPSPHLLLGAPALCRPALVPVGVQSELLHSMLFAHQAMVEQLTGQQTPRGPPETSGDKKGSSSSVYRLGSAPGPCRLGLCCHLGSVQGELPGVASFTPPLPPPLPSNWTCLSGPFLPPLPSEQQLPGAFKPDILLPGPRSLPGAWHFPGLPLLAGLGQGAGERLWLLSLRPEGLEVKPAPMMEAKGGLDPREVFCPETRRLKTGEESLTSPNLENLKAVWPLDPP
# Outline: as §1
# [13] = biological target: T8, ETS2 (Homo sapiens, UniProt P15036 1-469); conditions: protein: recombinant; tags: N-terminal GST; dsDNA, one strand shown
# T8 sequence: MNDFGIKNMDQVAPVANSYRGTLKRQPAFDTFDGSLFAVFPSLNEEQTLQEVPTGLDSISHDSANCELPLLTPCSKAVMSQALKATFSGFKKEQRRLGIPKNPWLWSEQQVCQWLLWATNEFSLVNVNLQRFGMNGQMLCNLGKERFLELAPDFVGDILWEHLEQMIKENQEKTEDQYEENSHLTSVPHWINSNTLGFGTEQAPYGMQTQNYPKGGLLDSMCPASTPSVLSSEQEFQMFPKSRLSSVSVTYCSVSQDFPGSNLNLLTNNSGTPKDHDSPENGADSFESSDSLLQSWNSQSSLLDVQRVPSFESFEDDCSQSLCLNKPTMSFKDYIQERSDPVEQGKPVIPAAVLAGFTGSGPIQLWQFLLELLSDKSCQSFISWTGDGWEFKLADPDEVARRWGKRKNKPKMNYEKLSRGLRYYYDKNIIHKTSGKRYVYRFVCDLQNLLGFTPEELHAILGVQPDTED
# Outline: as §1
# [14] = biological target: T9, SPDEF (Homo sapiens, UniProt O95238 1-335); conditions: protein: recombinant; tags: N-terminal GST; dsDNA, one strand shown
# T9 sequence: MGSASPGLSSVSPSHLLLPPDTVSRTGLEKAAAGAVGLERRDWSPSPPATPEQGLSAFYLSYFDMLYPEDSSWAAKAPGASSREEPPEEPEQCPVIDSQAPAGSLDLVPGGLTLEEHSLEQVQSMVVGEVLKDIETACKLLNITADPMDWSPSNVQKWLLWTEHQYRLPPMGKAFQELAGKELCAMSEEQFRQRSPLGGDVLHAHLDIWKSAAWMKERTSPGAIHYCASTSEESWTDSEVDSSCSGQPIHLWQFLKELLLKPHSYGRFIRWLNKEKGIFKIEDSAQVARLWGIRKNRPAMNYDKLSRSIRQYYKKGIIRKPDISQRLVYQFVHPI
# Outline: as §1
# [15] = biological target: T10, ETV7 (Homo sapiens, UniProt Q9Y603 1-341); conditions: protein: recombinant; tags: N-terminal GST; dsDNA, one strand shown
# T10 sequence: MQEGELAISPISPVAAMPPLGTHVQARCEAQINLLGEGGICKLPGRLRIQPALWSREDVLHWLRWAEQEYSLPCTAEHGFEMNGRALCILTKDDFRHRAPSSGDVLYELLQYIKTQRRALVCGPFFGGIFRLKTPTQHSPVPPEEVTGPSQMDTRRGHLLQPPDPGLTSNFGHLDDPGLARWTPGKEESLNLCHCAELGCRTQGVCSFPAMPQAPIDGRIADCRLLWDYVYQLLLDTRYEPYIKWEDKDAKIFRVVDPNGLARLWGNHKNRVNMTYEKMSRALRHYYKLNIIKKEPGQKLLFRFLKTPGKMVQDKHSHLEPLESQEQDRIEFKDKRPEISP
# Outline: as §1
# [16] = biological target: T11, ELF5 (Homo sapiens, UniProt Q9UKW6-2 1-255); conditions: protein: recombinant; tags: N-terminal GST; dsDNA, one strand shown
# T11 sequence: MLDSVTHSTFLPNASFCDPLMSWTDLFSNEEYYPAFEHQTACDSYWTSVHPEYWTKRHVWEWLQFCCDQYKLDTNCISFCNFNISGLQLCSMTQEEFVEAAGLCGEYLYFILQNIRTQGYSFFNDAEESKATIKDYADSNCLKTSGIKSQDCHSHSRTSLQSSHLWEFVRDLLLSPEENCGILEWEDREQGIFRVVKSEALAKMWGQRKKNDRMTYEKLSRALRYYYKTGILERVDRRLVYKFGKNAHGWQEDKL
# Outline: as §1
# [17] = biological target: T12, ETV3 (Homo sapiens, UniProt P41162-2 1-143); conditions: protein: recombinant; tags: N-terminal GST; dsDNA, one strand shown
# T12 sequence: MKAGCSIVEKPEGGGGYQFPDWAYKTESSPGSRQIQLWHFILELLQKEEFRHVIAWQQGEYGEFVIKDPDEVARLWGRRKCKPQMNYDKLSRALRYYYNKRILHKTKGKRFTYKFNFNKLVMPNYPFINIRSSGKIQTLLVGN
# Outline: as §1
# [18] = biological target: ETV6 (Homo sapiens, UniProt P41212 1-452); conditions: protein: recombinant; tags: N-terminal GST; dsDNA, one strand shown
# Chain of ETV6 (P41212 whole entry): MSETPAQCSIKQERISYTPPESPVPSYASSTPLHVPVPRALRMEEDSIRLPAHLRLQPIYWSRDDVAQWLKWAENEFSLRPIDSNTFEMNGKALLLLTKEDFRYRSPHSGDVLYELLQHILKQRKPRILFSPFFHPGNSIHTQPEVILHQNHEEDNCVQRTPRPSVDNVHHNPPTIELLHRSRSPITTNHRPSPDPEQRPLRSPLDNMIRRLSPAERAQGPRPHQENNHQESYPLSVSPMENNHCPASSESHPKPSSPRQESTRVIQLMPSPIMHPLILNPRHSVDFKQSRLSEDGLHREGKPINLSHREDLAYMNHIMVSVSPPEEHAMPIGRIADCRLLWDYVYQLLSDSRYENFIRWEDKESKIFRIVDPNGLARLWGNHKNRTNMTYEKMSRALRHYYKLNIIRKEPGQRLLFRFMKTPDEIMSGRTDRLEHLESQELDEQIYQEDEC
# Outline: as §1
sequence,measurement,setting,value
TCTTGC,binding signal,[1],"1.24 fold enrichment (6-mer frequency, TF over GST control)"
same,binding signal,[2],"1.39 fold enrichment (6-mer frequency, TF over GST control)"
same,binding signal,[3],"1.2 fold enrichment (6-mer frequency, TF over GST control)"
same,binding signal,[4],"1.36 fold enrichment (6-mer frequency, TF over GST control)"
same,binding signal,[5],"1.32 fold enrichment (6-mer frequency, TF over GST control)"
same,binding signal,[6],"1.3 fold enrichment (6-mer frequency, TF over GST control)"
same,binding signal,[7],"1.36 fold enrichment (6-mer frequency, TF over GST control)"
same,binding signal,[8],"1.4 fold enrichment (6-mer frequency, TF over GST control)"
same,binding signal,[9],"1.21 fold enrichment (6-mer frequency, TF over GST control)"
same,binding signal,[10],"1.4 fold enrichment (6-mer frequency, TF over GST control)"
same,binding signal,[11],"1.4 fold enrichment (6-mer frequency, TF over GST control)"
same,binding signal,[12],"1.36 fold enrichment (6-mer frequency, TF over GST control)"
same,binding signal,[13],"1.35 fold enrichment (6-mer frequency, TF over GST control)"
same,binding signal,[14],"1.33 fold enrichment (6-mer frequency, TF over GST control)"
same,binding signal,[15],"1.38 fold enrichment (6-mer frequency, TF over GST control)"
same,binding signal,[16],"1.34 fold enrichment (6-mer frequency, TF over GST control)"
same,binding signal,[17],"1.47 fold enrichment (6-mer frequency, TF over GST control)"
same,binding signal,[18],"1.18 fold enrichment (6-mer frequency, TF over GST control)"
